Measurements reported in PubChem BioAssay (NCATS).
Several values for one entry are separate records, joined by “and”; a condition that tells them apart may be missing. Equal values may be shown once. Results filed as inconclusive are left out. Where a call stands in place of a potency, no number is given. Some compounds were tested as several samples or in several runs, with calls that do not always agree. Activity calls are given as the source filed them. The call rests on the fitted dose curve.

assay: Cytotoxicity counterscreen for inhibitors of SARS-CoV-2 cell entry (AID 1645845); conditions: cell viability (SARS-CoV-2 entry assay cells); series mostly up to 57.1 µM; activity change, negative = cytotoxicity: at the top concentration; further: nearly all actives have a fitted effect of over 50% in size
How it was run: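 ATP-content luminescence (ATPLite 1step, 15 min RT) read after 48 h compound exposure of Expi293F cells stably expressing human ACE2; normalized to cells-only wells and media-only wells.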
Potency means the concentration at half of the fitted maximal effect.

| Compound | outcome | activity change, negative = cytotoxicity | Potency |
| --- | --- | --- | --- |
| NC(=O)N1c2ccccc2C=Cc2ccccc21 | inactive | – | – |
| CCOC(=O)[C@H](CCc1ccccc1)N[C@H]1CCCN2CCC[C@@H](C(=O)O)N2C1=O | inactive | – | – |
| Clc1cccc(C(c2ccc3nc[nH]c3c2)n2ccnc2)c1 (stereo not given) | inactive | – | – |
| CO[C@@]1(NC(=O)CSC[C@@H](N)C(=O)O)C(=O)N2C(C(=O)O)=C(CSc3nnnn3C)CS[C@@H]21 | – | 1.48% (inactive) | – |
| COc1ccc(O)cc1 | inactive | – | – |
| C=CCN1C[C@H](C(=O)N(CCCN(C)C)C(=O)NCC)C[C@@H]2c3cccc4[nH]cc(c34)C[C@H]21 | inactive | – | – |
| COCCCOc1ccnc(CS(=O)c2nc3ccccc3[nH]2)c1C (stereo not given) | – | -23% (inactive) | – |
| C=C1[C@H](CO)[C@@H](O)C[C@@H]1n1cnc2c(=O)[nH]c(N)nc21 | – | – | inactive |
| C#CCN[C@@H]1CCc2ccccc21 | – | – | inactive |
| CC1(C)O[C@@H]2C[C@H]3[C@@H]4C[C@H](F)C5=CC(=O)C=C[C@]5(C)[C@@]4(F)[C@@H](O)C[C@]3(C)[C@]2(C(=O)CO)O1 | – | – | inactive |
| NS(=O)(=O)c1cc(C2(O)NC(=O)c3ccccc32)ccc1Cl (stereo not given) | inactive | – | – |
| COC(=O)C(c1ccccc1)C1CCCCN1 (stereo not given) | – | -20.5% (inactive) | – |
| COc1ccc(C2CNC(=O)C2)cc1OC1CCCC1 (stereo not given) | – | – | inactive |
| NS(=O)(=O)c1cc(C(=O)O)cc(N2CCCC2)c1Oc1ccccc1 | – | -10.2% (inactive) | – |
| CCCc1nn(C)c2c(=O)[nH]c(-c3cc(S(=O)(=O)N4CCN(C)CC4)ccc3OCC)nc12 | – | – | inactive |
| CC(=O)NCCCS(=O)(=O)O | – | – | inactive |
| CN1C(CSCC(F)(F)F)Nc2cc(Cl)c(S(N)(=O)=O)cc2S1(=O)=O (stereo not given) | – | -12.3% (inactive) | – |
| CN(c1nccc(=O)[nH]1)C1CCN(c2nc3ccccc3n2Cc2ccc(F)cc2)CC1 | inactive | – | – |
| COc1cc2c(Nc3ccc(Br)cc3F)ncnc2cc1OCC1CCN(C)CC1 | – | – | inactive and 31.6 µM (active) |
| O=C(Cn1ccnc1[N+](=O)[O-])NCc1ccccc1 | – | -8.8% (inactive) | – |

| Compound | outcome | activity change, negative = cytotoxicity | Potency |
| --- | --- | --- | --- |
| CC(C)(C)C(=O)Oc1ccc(S(=O)(=O)Nc2ccccc2C(=O)NCC(=O)O)cc1 | – | – | inactive |
| N#Cc1ccc2c(c1)N(CCCN1CCC(O)CC1)c1ccccc1S2 | – | -26.9% (inactive) | – |
| COc1ccc2cccc(CCNC(C)=O)c2c1 | – | – | inactive |
| Cc1nnc(NS(=O)(=O)c2ccc(N)cc2)s1 | – | – | inactive |
| Cc1c[nH]c2ccccc12 | inactive | – | – |
| CC(=O)OCC(=O)[C@H]1CC[C@H]2[C@@H]3CCC4=CC(=O)CC[C@]4(C)[C@H]3CC[C@]12C | – | -9.19% (inactive) | – |
| c1ccc2sc(SN3CCOCC3)nc2c1 | inactive | – | – |
| O=C(O)Cc1sc(-c2ccccc2)nc1-c1ccc(Cl)cc1 | inactive | – | – |
| CC(C)(Oc1ccc(C2CC2(Cl)Cl)cc1)C(=O)O (stereo not given) | – | – | inactive |
| CCN1CCCC1CNC(=O)c1cc(S(=O)(=O)CC)c(N)cc1OC (stereo not given) | – | – | inactive |
| OC[C@H]1O[C@H](O[C@]2(CCl)O[C@H](CCl)[C@@H](O)[C@@H]2O)[C@H](O)[C@@H](O)[C@H]1Cl | inactive | – | – |
| C[C@](N)(Cc1ccc(O)cc1)C(=O)O | inactive [at 5.25 µM] | – | – |
| NC(N)=NC(=O)Cc1c(Cl)cccc1Cl | – | -19% (inactive) | – |
| O=C(O[C@H]1CN2CCC1CC2)N1CCc2ccccc2[C@@H]1c1ccccc1 | – | 0.205% (inactive) | – |
| CNCCCCOc1ccccc1Cc1ccccc1 | inactive | – | – |
| Cc1ccccc1C(=O)N1CC/C(=N\OS(=O)(=O)O)c2ccc(Cl)cc21 | inactive | – | – |
| CCOC(=O)NNc1ccc(N(CC)CC(C)O)nn1 (stereo not given) | – | 0.452% (inactive) | – |
| CCOC(=O)O[C@]1(C(=O)OCCl)CC[C@H]2[C@@H]3CCC4=CC(=O)C=C[C@]4(C)[C@H]3[C@@H](O)C[C@@]21C | – | – | inactive |
| CO/N=C(/C(=O)N[C@@H]1C(=O)N2C(C(=O)[O-])=C(C[n+]3ccn4ncccc43)CS[C@H]12)c1nsc(N)n1 | inactive | – | – |
| CC(C)[C@H](N)C(=O)OCC(CO)OCn1cnc2c(=O)[nH]c(N)nc21 (stereo not given in full) | inactive | – | – |
